The whole screen tested about 360,000 compounds, of which about 25,000 (6.9%) were called active. About 9% were inconclusive and are not listed. This is one part of a sample in which actives are shown more often than they occur. Calls follow the shape of the dose curve; as a rule, active = well fitted inhibition curve with a large enough effect; inconclusive = small, poorly fitted or top-dose-only effect; inactive = flat fitted curve, though single readings scatter.
Target: Luciferin 4-monooxygenase (Photinus pyralis) (UniProt P08659)
Sequence (P08659 whole entry, looked up): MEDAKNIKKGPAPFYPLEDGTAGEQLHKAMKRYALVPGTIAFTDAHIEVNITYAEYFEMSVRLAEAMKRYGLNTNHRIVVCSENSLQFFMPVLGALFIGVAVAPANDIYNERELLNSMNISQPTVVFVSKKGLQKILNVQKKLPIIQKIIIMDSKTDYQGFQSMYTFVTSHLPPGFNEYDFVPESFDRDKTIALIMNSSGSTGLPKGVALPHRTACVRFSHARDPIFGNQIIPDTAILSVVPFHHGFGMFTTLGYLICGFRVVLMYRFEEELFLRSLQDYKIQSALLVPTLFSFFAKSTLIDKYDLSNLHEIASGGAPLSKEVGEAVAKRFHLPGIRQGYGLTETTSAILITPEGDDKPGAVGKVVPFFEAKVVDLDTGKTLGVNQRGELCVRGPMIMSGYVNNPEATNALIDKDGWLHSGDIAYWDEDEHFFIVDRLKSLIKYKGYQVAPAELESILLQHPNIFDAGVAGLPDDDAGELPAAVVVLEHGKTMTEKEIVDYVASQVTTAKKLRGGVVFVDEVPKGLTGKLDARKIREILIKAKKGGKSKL
Test: qHTS profiling assay for firefly luciferase inhibitor/activator using purifed enzyme and Km concentrations of substrates (counterscreen for miR-21 project); also: nearly all actives have a fitted effect of over 55% in size;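 as to activity change, negative = inhibition: plate controls were vehicle for no effect and reference inhibitor for full effect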
Conditions: purified FLuc, luminescence inhibition; series mostly up to 57.5 µM; activity change, negative = inhibition: at the top concentration
Excerpt: MLPCN Grant: 1 R21 NS059478-01 (miR-21 grant) Assay Provider: NCGC NCGC Assay Overview: Firefly (Photinus pyralis) luciferase is one of the most commonly used transcriptional reporters for a number of reasons. It is considered one of the more dynamically responsive reporters -that is, responsive to changes in reporter transcription - as it requires no post-translational modifications and is enzymatically active directly after protein synthesis (Wood, 1998). Additionally, the half-life of the luciferase protein is short relative to other reporter-gene products (Wood, 1995). Whereas reporters with long half-lives potentially allow for increased signal due to accumulation of reporter-gene product, once accumulated in the cell, dynamic changes in reporter-gene expression may be difficult to detect(Fan and Wood, 2007; Almond et al., 2004). It has been shown that wild-type P. pyralis luciferase has a half-life of approximately […] hours in mammalian cells (Thompson et al., 1991). Firefly luciferase reporter-gene assays are also generally considered one of the most sensitive assay types (Wood, 1995; Wood, 1998). Although light produced in a bioluminescence reaction is of lower intensity than that produced during fluorescence emission, this is offset by little to no background light inherent to luminescent assays. Thus the luciferase reporter can be expressed at much lower levels than fluorescent proteins while still providing robust signal. # However, it was initially observed, in 1991, by Thompson et al., that compounds that resemble the substrates of firefly luciferase (FLuc) can act as competitive inhibitors of the enzyme, and that these compounds, upon interaction with luciferase in the cell, can actually stabilize the protein and increase its half-life. Accumulated intracellular FLuc protein can be measured as an increase in luminescence signal, upon addition of detection reagents (which contain high concentrations of FLuc substrates) commonly used in high-throughput screening. In cell-based reporter gene assays that use FLuc as the reporter gene to quantitate the potential influence of a given compound against the target biology, this apparent increase in luminescence can mistakenly be interpreted as identification of a compound that is active against the target of interest. This is the case for the miR-21 FLuc reporter gene assay used to identify inhibitors of the miR-21 pathway (PubChem AID 2289) - compounds of interest will inhibit miR-21 biogenesis/expression or activity, and are identified by causing an increase in luminescence, due to increased FLuc translation. However, FLuc inhibitory compounds that stabilize the FLuc protein will give an identical read-out, making it difficult to distinguish compounds that are active against the target from those active against FLuc. Previous profiling work to determine the prevalence of compounds that affect FLuc enzymatic activity (PubChem AID 411) identified that ~3% of the MLSMR library (then at ~72K) inhibited FLuc. […] Since the MLSMR had grown to ~350K compounds, and since it was expected that a significant percentage of compounds found active in the miR-21 FLuc assay would be FLuc inhibitors, the library was screened for activity against FLuc using a biochemical assay of purified FLuc and KM concentrations of FLuc substrates (D-luciferin and ATP).
NCGC Assay Protocol Summary: Reagents: 50mM Tris acetate, pH 7.5; 10mM Mg acetate; 10uM D-luciferin (Sigma #L9504); 10uM ATP; 0.01% Tween-20; 0.05% BSA; 10nM P. pyralis luciferase (Sigma #L9506) Control compounds used were two known firefly luciferase inhibitors (compounds (2) and (5) in Auld et al., 2010), and DMSO. […]

Structure (SMILES)	activity change, negative = inhibition	Potency
CCCn1c(C2CCCN2c2nc(-c3ccc(OC)cc3)cs2)nc2ccccc21 (centres undefined)	-4.67% (inactive)	–
NCCCCCC(=O)N/N=C/c1ccc2nccnc2c1	-0.587% (inactive)	–
CCOc1ccc(C(=O)CCC(=O)Nc2ccncc2)cc1	-4.1% (inactive)	–
CC1=NN(c2ccc(Cl)c(C(=O)O)c2)C(=O)/C1=C/c1ccc(-c2ccccc2[N+](=O)[O-])o1	–	4.78 µM (active)
Cc1cnc(NC(=O)c2ccc(Cl)nc2)s1	–	12 µM (active)
COc1ccc(CCNC(=O)COC(=O)Cc2cccc(F)c2)cc1	-0.275% (inactive)	–
CCOC(=O)CCNC(=O)N1CCCC(C(=O)c2ccccc2SC)C1 (centres undefined)	-2.33% (inactive)	–
Cc1ccc(S(=O)(=O)n2nc(C)c(S(=O)(=O)N3CCCCCC3)c2C)cc1	-7.72% (inactive)	–
Cc1oc(C)c(C(=O)NCCCC(=O)O)c1C(=O)NCCCC(=O)O	-0.349% (inactive)	–
Cc1[nH]n(C(N)=S)c(=O)c1N=Nc1ccc(Cl)cc1Cl	–	10.7 µM (active)
COc1ccccc1NC(=O)c1cc(Cl)nc2ccccc12	-8.53% (inactive)	–
Cc1ccccc1C(=O)NC(=S)Nc1ccc(N2CCN(C(=O)c3ccccc3)CC2)cc1	2.99% (inactive)	–
Cc1ccc(-n2c(=O)c3cccnc3n2CC(=O)NCc2ccc(F)cc2)cc1C	-12.7% (inactive)	–
Cc1ccc(-c2csc(NC(=O)c3cccs3)n2)cc1	–	10.7 µM (active)
CCN(CC)CC(=O)Nc1nn(-c2ccccc2)nc1C(N)=O	-26.6% (inactive)	–
N/C(=N\OC(=O)CCC1CCCCC1)c1ccccn1	–	0.536 µM (active)
O=C(Nc1cccc([N+](=O)[O-])c1)Nn1cnnc1	2.4% (inactive)	–
Cc1ccccc1NC(=O)Cc1nc(COC(=O)c2cccnc2Cl)cs1	5.2% (inactive)	–
Cc1cc2nn(-c3ccc(Cl)cc3)nc2cc1NC(=O)C(C)C	–	0.379 µM (active)
COc1ccc(C(=O)COC(=O)CCCC(=O)Nc2cc(C(F)(F)F)ccc2Cl)cc1	–	2.13 µM (active)
CCN(CC)CCN1C(=O)C(=O)/C(=C(/O)c2ccc(OC)c(OC)c2)C1c1ccccn1 (centres undefined)	10.6% (inactive)	–
COc1ccccc1N(CC(=O)N/N=C(\C)c1ccccc1O)S(=O)(=O)c1ccc(C)cc1	3.81% (inactive)	–
COc1ccc(C(=O)C[n+]2ccc(C)cc2)cc1	8.37% (inactive)	–
Cc1ccc(Cl)cc1-n1ncc2c(N3CCC(C(N)=O)CC3)ncnc21	-2.86% (inactive)	–
Cc1ccc(N2CC(NC(=O)Cc3cccs3)CC2=O)cc1 (centres undefined)	-1.84% (inactive)	–

Structure (SMILES)	activity change, negative = inhibition	Potency
N/C(=N\OC(=O)/C=C/c1ccccc1)c1ccc(Br)cc1	-17% (inactive)	–
Oc1cc(O)c2c(c1)OC(c1ccc(O)c(O)c1)C(O)C2 (centres undefined)	5.83% (inactive)	–
COc1cccc2cc(-c3nc(Cl)c4c5c(sc4n3)CC(C)CC5)c(=O)oc12 (centres undefined)	-13.3% (inactive)	–
O=C(CNS(=O)(=O)c1ccc2ccccc2c1)Nc1ccc(F)c(F)c1F	-0.997% (inactive)	–
CCN1CCC(N(Cc2ccc(F)cc2)C(=O)Nc2cc(C)ccc2C)CC1	-1.66% (inactive)	–
CCc1cnc2c(c1SCC(=O)c1ccccc1)c(=O)n(C)c(=O)n2C	0.976% (inactive)	–
CC(C)OCCCNc1ncnc2c1[nH]c1ccc(F)cc12	–	15.1 µM (active)
O=C(COC(=O)CNC(=O)C1CCCCC1)Nc1cccc(F)c1	3.66% (inactive)	–
COc1ccc(-c2csc(Nc3ccc(O)cc3)n2)cc1	–	1.35 µM (active)
CCOC(=O)c1nnn(CC(=O)NC(=O)Nc2ccccc2F)c1C(=O)OCC	-6.37% (inactive)	–
CN(CC(=O)Nc1ccc(F)c(F)c1F)C(=O)C1CC(=O)N(C2CCCC2)C1 (centres undefined)	5.16% (inactive)	–
CC(=O)Oc1ccc(-c2nc3c(C)cccc3c(=O)o2)cc1	-16.3% (inactive)	–
COc1ccccc1OCC(=O)O/N=C(\N)c1ccccn1	–	19 µM (active)
O=C(CCNC(=O)c1ccc(Br)cc1)NCC(c1ccco1)N1CCCCC1 (centres undefined)	1.69% (inactive)	–
O=C(CSc1nc2ccccc2[nH]1)c1cccs1	–	6.75 µM (active)
COc1ccc(OC)c(NC(=O)Cc2cccs2)c1	-4.29% (inactive)	–
CN(C(=O)COC(=O)CCCc1c[nH]c2ccccc12)c1c(N)n(Cc2ccccc2)c(=O)[nH]c1=O	4.71% (inactive)	–
Cc1ccc(OCC(=O)Nn2cnc3ccccc32)cc1	5.06% (inactive)	–
Cc1csc(SCC(=O)N(c2ccccc2)C(C)C)n1	0.743% (inactive)	–
Cc1nc(N2CCCCC2)sc1C=O	4.38% (inactive)	–
CCN(CC(=O)Nc1cc(Cl)ccc1C)C(=O)CSCc1ccccc1	-2.11% (inactive)	–
Cc1ccc(NC(=O)C(C)OC(=O)Cc2c[nH]c3ccccc23)cc1S(=O)(=O)N1CCOCC1 (centres undefined)	-1.54% (inactive)	–
COc1ccc(NC(=O)CSc2nc3ccccc3[nH]2)cc1	-17.5% (inactive)	–
CCOc1ccc(C(=O)c2cn(Cc3ccccc3OC)c3ccc(F)cc3c2=O)cc1	0.01% (inactive)	–

— PubChem BioAssay AID588342 (National Center for Advancing Translational Sciences (NCATS), 2011)
